Measurements from PubChem BioAssay (Tox21).
Records with an inconclusive call do not appear. The source made the active and inactive calls. Unless noted, the call rests on the fitted dose curve; in most records, active means well fitted curve in the direction sought with a large enough effect in the repeat runs; inconclusive means weak or mixed curves; inactive means no such curve, though single readings can be large; an effect the other way counts as inactive or inconclusive.

How the values were obtained:
[1] = qHTS assay to identify small molecule agonists of the androgen receptor (AR) signaling pathway in the presence of an antagonist - cell viability counter screen (AID 1259379);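 further: MDA-kb2 human breast cancer cells carrying an MMTV luciferase reporter; series mostly up to about 92 µM; nearly all actives have a fitted effect of over 25% in size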
Procedure, shortened: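 Seed MDA-kb2 at 3,000 cells/well; incubate 5 hr, 37C, 0% CO2. Add nilutamide to 3.0uM final, then pin compounds at 15 concentrations. Incubate 16 hr. Add CellTiter-Fluor at 15 hr, read fluorescence after 1 hr.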

[2] = qHTS assay to identify small molecule agonists of the estrogen receptor beta (ER-beta) signaling pathway - cell viability counter screen (AID 1259380); further: nearly all actives have a fitted effect of over 30% in size; further: potency means the concentration at half of the fitted maximal effect
Procedure, shortened: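 CellTiter-Glo read, 30 min RT, same wells as bla assay; cells ER-beta-UAS-bla HEK293T; 16 hr compound, 37C; medium 2% charcoal-stripped FBS.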

[3] = target: Androgen receptor (Homo sapiens) (UniProt P10275); test: qHTS assay to identify small molecule agonists of the androgen receptor (AR) signaling pathway in the presence of an antagonist (AID 1259381; calls by dose curve; further: nearly all actives have a fitted effect of over 15% in size)
Procedure, shortened: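 Test compounds at 15 concentrations were incubated for 16hr with MDA-kb2 reporter cells in presence of 3.0uM nilutamide (final). Signal: ONE-Glo luciferase luminescence.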

[4] = qHTS assay to identify small molecule antagonists of the estrogen receptor beta (ER-beta) signaling pathway - cell viability counter screen (AID 1259382); further: nearly all actives have a fitted effect of over 55% in size; further: potency means the concentration at half of the fitted maximal effect
Procedure, shortened: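 In this multiplexed counter screen, cells were seeded at 2,000 per well in medium with 2% charcoal-stripped FBS and incubated 6 hr before compound and 1nM final E2 were added. Sixteen hours later, ATP-based luminescence reported viability.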

[5] = target: Estrogen receptor (Homo sapiens) (UniProt P03372); test: qHTS assay to identify small molecule agonists of the estrogen receptor alpha (ER-alpha) signaling pathway in the presence of an antagonist (AID 1259383; calls by dose curve; further: top concentration of the series differs between compounds; nearly all actives have a fitted effect of over 15% in size)
Procedure, shortened: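 Stably transfected VM7Luc4E2 reporter cells, kept 5 days in charcoal-stripped serum, received ICI-182,780 at 10.0nM final before compound addition. Following 22hr incubation at 37C and 5% CO2, luciferase signal was read by luminescence.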

[6] = qHTS assay to identify small molecule agonists or antagonists of the thyroid stimulating hormone receptor (TSHR) signaling pathway - wild type cell line counter screen (AID 1259384; calls by dose curve)
Procedure, shortened: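 Counter screen in untransfected Hek293: compounds (15-point titration, triplicate) plus phosphodiesterase inhibitor Ro20-1724 added after 18 h plating; 30 min RT. Intracellular cAMP via competitive d2/cryptate immunoassay, 1 h incubation.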

[7] = target: Thyrotropin receptor (Homo sapiens) (UniProt P16473); test: qHTS assay to identify small molecule antagonists of the thyroid stimulating hormone receptor (TSHR) signaling pathway (AID 1259385; calls by dose curve; further: nearly all actives have a fitted effect of over 20% in size)
Procedure, shortened: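 Antagonist mode: compound-treated TSHR-expressing HEK293 cells were stimulated with 1.5 ng/mL TSH (final) in presence of Ro20-1724 for 30 min at RT. HTRF cAMP detection after 1 h; each compound tested at 15 concentrations, triplicate.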

[8] = target: Estrogen receptor beta (Homo sapiens) (UniProt Q92731); test: qHTS assay to identify small molecule agonists of the estrogen receptor beta (ER-beta) signaling pathway (AID 1259377; active means well fitted activation curve with a large enough effect in the signal ratio in the repeat runs, not every such curve was filed as active; the % refers to the signal ratio)
Procedure, shortened: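 Ratiometric beta-lactamase FRET read-out came after 2 h substrate loading at room temperature. It followed 16 h compound treatment at 37C of GripTite HEK293T cells carrying a UAS-bla reporter, plated in 2% charcoal-stripped FBS medium.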

Measured: Potency

Thyrotropin receptor (Homo sapiens), sequence (P16473 whole entry, looked up): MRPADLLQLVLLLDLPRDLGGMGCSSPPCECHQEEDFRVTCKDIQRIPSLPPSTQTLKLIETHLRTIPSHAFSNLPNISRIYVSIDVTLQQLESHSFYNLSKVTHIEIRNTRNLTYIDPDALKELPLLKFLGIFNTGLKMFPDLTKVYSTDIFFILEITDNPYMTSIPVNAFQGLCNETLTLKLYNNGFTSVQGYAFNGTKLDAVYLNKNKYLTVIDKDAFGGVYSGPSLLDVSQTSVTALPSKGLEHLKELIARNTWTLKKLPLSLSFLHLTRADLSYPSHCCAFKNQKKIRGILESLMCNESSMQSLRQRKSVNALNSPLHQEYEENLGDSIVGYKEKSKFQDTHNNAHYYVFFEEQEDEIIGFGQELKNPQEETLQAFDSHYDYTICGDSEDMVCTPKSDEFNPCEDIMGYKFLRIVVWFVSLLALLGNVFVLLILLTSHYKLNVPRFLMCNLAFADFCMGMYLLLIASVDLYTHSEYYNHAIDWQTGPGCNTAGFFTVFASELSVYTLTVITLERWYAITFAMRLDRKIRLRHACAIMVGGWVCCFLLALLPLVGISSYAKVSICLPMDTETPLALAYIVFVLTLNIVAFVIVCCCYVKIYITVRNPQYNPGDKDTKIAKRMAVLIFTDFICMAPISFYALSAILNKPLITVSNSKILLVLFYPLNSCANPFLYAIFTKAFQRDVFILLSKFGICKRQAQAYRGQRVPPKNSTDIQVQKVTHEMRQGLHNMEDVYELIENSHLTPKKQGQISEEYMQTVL
Estrogen receptor (Homo sapiens), sequence (P03372 whole entry, looked up): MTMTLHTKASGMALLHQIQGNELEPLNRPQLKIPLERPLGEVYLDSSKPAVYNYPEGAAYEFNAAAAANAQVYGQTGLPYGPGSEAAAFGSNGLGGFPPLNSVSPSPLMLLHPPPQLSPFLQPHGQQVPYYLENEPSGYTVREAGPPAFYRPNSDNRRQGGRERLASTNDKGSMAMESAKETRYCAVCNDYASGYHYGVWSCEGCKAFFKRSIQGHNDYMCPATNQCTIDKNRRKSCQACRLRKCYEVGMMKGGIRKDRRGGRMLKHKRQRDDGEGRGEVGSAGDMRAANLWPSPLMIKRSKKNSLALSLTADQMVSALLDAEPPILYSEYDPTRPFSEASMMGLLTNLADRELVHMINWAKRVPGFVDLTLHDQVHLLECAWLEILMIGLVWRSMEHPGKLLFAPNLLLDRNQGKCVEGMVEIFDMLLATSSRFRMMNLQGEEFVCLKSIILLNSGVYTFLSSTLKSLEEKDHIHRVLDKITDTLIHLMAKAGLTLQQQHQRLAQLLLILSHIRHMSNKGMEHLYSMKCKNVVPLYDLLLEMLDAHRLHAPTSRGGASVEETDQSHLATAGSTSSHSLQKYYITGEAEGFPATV
Estrogen receptor beta (Homo sapiens), sequence (Q92731 whole entry, looked up): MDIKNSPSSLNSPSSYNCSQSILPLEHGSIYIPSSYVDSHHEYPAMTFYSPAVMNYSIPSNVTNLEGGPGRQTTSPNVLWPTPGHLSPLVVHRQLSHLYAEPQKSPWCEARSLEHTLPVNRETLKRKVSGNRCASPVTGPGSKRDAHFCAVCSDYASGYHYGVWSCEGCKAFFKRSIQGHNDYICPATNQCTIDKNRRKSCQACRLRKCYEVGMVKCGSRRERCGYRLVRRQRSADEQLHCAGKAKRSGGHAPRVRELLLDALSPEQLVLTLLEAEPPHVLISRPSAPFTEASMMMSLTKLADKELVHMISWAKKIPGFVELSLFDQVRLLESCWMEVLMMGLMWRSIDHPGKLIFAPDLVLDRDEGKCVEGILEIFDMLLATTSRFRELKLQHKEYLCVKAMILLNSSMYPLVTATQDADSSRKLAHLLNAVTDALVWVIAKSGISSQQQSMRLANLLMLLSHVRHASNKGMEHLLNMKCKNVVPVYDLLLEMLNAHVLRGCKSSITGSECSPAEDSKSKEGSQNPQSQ
Androgen receptor (Homo sapiens), sequence (P10275 whole entry, looked up): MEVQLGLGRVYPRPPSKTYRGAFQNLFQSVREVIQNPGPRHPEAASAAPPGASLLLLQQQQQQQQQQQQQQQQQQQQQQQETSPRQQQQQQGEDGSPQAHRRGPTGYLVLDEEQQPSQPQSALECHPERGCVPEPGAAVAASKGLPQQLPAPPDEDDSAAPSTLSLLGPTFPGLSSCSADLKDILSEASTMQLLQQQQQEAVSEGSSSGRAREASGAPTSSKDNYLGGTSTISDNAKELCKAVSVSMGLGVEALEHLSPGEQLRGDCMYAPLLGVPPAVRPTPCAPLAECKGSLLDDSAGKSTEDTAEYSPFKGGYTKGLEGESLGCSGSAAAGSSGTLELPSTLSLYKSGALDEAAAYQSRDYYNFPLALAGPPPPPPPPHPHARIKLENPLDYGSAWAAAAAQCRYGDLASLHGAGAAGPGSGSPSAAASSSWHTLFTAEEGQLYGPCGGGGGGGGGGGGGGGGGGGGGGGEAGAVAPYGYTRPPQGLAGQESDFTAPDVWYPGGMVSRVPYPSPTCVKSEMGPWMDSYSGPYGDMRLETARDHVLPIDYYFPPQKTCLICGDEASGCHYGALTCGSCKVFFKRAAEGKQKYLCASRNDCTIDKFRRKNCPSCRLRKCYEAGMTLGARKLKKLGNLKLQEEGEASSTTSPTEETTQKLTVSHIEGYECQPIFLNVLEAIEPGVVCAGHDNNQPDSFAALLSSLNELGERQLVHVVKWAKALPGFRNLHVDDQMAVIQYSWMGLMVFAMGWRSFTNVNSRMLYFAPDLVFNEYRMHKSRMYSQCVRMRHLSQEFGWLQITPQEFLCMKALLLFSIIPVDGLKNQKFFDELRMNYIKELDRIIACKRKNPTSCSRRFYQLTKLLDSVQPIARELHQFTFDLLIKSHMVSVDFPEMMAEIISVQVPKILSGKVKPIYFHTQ

CCCCCC[C@@H](O)C/C=C\CCCCCCCC(=O)OC
not listed: [8]
inactive: all other assays above

O=C(O)c1nc(Cl)c(Cl)c(Cl)c1Cl
inactive: [1] | [4] | [6] | [7]

O=C(O)c1ccc(-n2nc(-c3ccccc3O)nc2-c2ccccc2O)cc1
inactive: [1] | [2] | [5]

CCN(CC)CCNc1ccc(CNC=O)c2sc3ccc(OC)cc3c(=O)c12
active: [2] 8.63 µM | [4] 8.63 µM
inactive: [5]

C=C(C)C(=O)OCCO
not listed: [3] | [8]
inactive: all other assays above

CCCCCCCCCCCCN1CCCCCC1=O
inactive: [8] | [1] | [4] | [6]
